In assay [1] the test system is TRPC4 beta (transient receptor potential cation channel C4), mouse. Description: TRPC4 cation channel opening, retest – cell-based, Fluo4 calcium, HEK293 TRPC4beta/mu-opioid, duplicates, 10 µM, confirmation (AID 2426;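 active = fluorescence ratio normalized to control raised more than 50% in primary screen plus both repeat runs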;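 as to activation: percent rise of integrated ratio over buffer wells lacking compound which define 0%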). The note with it: Fluo4 calcium fluorescence, at 10 µM; active compounds read high.
Assay [2] relates to transient receptor potential cation channel C4 beta (TRPC4), mouse. Description: TRPC4 cation channel opening, second retest – cell-based, second round, Fluo4, HEK293 TRPC4beta/mu-opioid, 1 µM, confirmation (AID 2461;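 active = primary screen active and over 50% activation in each of two duplicate runs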;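 as to activation: 0% = wells without test compound as baseline of integrated fluorescence ratio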). The following applies: Fluo4 calcium fluorescence, at 1 µM; active compounds read high.
Assay [3] relates to TRPC4 (transient receptor potential cation channel C4 beta), mouse. Description: potentiation of DAMGO EC20 TRPC4 response – cell-based, second round, Fluo-4, HEK293 TRPC4beta/mu-opioid, 1 µM, confirmation (AID 2554;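 active = primary screen hit whose fluorescence ratio, in both repeats, exceeds the weak agonist control mean by 3 SD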). The following applies: DAMGO EC20, Fluo-4 calcium flux, at 1 µM; active compounds read high.
Assay [4] deals with TRPC4 beta (transient receptor potential cation channel C4), mouse. Briefly: potentiation of DAMGO EC20 TRPC4 response – cell-based, Fluo-4, HEK293 TRPC4beta/mu-opioid, confirmation (AID 2555;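 active = primary screen hit whose calcium fluorescence ratio, in both repeats, exceeds the weak agonist control mean by 3 SD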). The note with it: DAMGO EC20, Fluo-4 calcium flux, at 10 µM; active compounds read high.
Assay [5] concerns the target Short transient receptor potential channel 4 (Mus musculus) (UniProt Q9QUQ5). Briefly: blockers of DAMGO-evoked TRPC4 calcium flux – cell-based, Fluo4, HEK293 TRPC4beta/mu-opioid, confirmation (AID 2636;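 active = calcium signal cut by more than 3 SD below the full-agonist control yet still positive, in both repeats and the earlier primary screen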). The following applies: at 10 µM; active compounds read high. Background: Calcium flux is commonly read through the fluorescence of an indicator in the cells.
Assay [6] shares this target. Briefly: blockers of DAMGO-evoked TRPC4 calcium flux – cell-based, second round, Fluo4, HEK293 TRPC4beta/mu-opioid, 1 µM, confirmation (AID 2637;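 active = calcium signal ratio cut to more than 3 SD under the fully stimulated control mean yet still positive, in both repeats and the primary screen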). The following applies: at 1 µM; active compounds read high.
Assay [7] has the same target. Briefly: potentiation of DAMGO-evoked TRPC4 calcium signal – cell-based, HEK293 TRPC4/mu-opioid, Fluo-4 calcium, EC20 DAMGO, dose response (AID 434941;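 active = earlier screen potentiator hit that boosts the TRPC4 ion channel at some dose, with a dose response; inactive = no potentiation, no dose response, or not a prior hit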;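 also: calcium entry triggered by an EC20 dose of DAMGO at the co-expressed mu-opioid receptor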).
The target is the same in assay [8]. Briefly: block of DAMGO-driven TRPC4 calcium entry – cell-based, HEK293 TRPC4/mu-opioid, Fluo-4 calcium, dose response (AID 434942;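 active = primary screen inhibitor hit that blocks the TRPC4 channel at some tested dose, yielding a dose curve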).
The target of assay [9] is Short transient receptor potential channel 6 (Mus musculus) (UniProt Q61143). Description: TRPC6 blockade by TRPC4 inhibitor hits – cell-based, HEK293, membrane potential dye, duplicate, selectivity assay for TRPC4 inhibitor project, confirmation (AID 434948;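 active = active in primary screen and both duplicates, each dropping signal beyond three positive-control SD with fluorescence still positive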). The following applies: HEK293 TRPC6, membrane potential dye fluorescence, at 10 µM, stimulated with maximal-effect acetylcholine; active compounds read high.

Assay [10] shares this target. Description: TRPC6 opening by TRPC4 activator hits – cell-based, HEK293, membrane potential dye, duplicate, selectivity assay for TRPC4 activator project, confirmation (AID 434950;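 active = membrane potential signal rise above negative control mean plus 3 SD in both duplicates, also active in the earlier TRPC4 screen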;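 as to activation: 0% = buffer only wells and 100% = acetylcholine maximal-effect wells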). The following applies: HEK293 TRPC6, membrane potential fluorescence, at 10 µM; activation: active compounds read high; outcome: activation.
The target is the same in assay [11]. Description: positive modulators of mouse TRPC6 channel – HEK293 cells, membrane potential dye, duplicate, selectivity assay for TRPC4 potentiator project, confirmation (AID 434952;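 active = compound raising the membrane signal above positive-control mean plus 3 SD in both repeats, and a primary screen hit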). The note with it: HEK293 TRPC6, membrane potential dye fluorescence, at 10 µM, maximal acetylcholine added after compound; active compounds read high.
Assay [12] addresses Short transient receptor potential channel 4 (Mus musculus) (UniProt Q9QUQ5). Description: calcium flux activators in TRPC4/5HT1a cells, counter-screen for TRPC4 activator project, cell-based, second counter screen, HEK293 TRPC4/5HT1a, Fluo-4 (AID 434977;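 active = calcium signal rise above buffer-control mean plus 5 SD in both duplicates, and also a hit in the primary screen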;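 as to activation: plate controls were assay buffer for no effect and maximal serotonin response for full effect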). The note with it: Fluo-4 calcium flux, at 10 µM; active compounds read high.
Assay [13] in a line: serotonin-gated TRPC4 signal block – cell-based, second counter screen, HEK293 TRPC4/5HT1a, Fluo-4, counter-screen for TRPC4 inhibitor project, confirmation (AID 434978;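 active = primary screen active whose calcium signal fell more than 3 SD beyond the full-serotonin control mean in both duplicate plates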;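 also: serotonin given first at submaximal then at maximal dose after compound preincubation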). The note with it: Fluo-4 calcium flux, at 10 µM, serotonin added to trigger calcium flux; active compounds read high. (In general: A counterscreen serves to expose hits that act by an unwanted route or on another target.)

The subject of assay [14] is TRPC4 (mouse), co-expressed with 5HT1a in HEK293. Briefly: enhancement of serotonin-evoked TRPC4 response – cell-based, second counter screen, HEK293 TRPC4/5HT1a, Fluo-4, counter-screen for TRPC4 potentiator project, confirmation (AID 434979;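 active = signal rise over 3 SD above mean of control wells given weak agonist, in both repeats and first screen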). The following applies: Fluo-4 calcium flux, at 10 µM, serotonin added at its EC20 dose; active compounds read high.
Assay [15] in a line: nonspecific calcium rise without TRPC4 – cell-based, HEK293 mu-opioid receptor line, counter-screen for TRPC4 activator project, confirmation (AID 449723).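 Also: counter screen cells carry the mu-opioid receptor alone and lack TRPC4.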 The note with it: HEK293 mu-opioid cells, Fluo-4 calcium fluorescence, at 10 µM; active compounds read high.
Assay [16] can be described thus: nonspecific potentiation of DAMGO calcium response – cell-based, HEK293 mu-opioid receptor line, counter-screen for TRPC4 allosteric potentiator project, confirmation (AID 449724;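 active = calcium signal rise more than 3 SD above the low-dose agonist control mean, in both duplicate plates and the primary screen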;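 also: HEK293 cells carrying mu-opioid receptor only with no TRPC4 channel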). The note with it: HEK293 mu-opioid receptor cells, Fluo-4 calcium flux, at 10 µM, compound added before EC20 DAMGO stimulus; active compounds read high.

In PubChem BioAssay one finds activation and outcome data, which are given here for 8 compounds.

For some assays here: Potency and affinity values are given separately. Activity calls are given as the source filed them.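 The calls were made as follows, unless noted: active = hit in primary screen, with calcium signal over 5 SD above buffer well mean in both duplicates; inactive = the rest.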

Short transient receptor potential channel 6 (Mus musculus), sequence (Q61143 whole entry, looked up): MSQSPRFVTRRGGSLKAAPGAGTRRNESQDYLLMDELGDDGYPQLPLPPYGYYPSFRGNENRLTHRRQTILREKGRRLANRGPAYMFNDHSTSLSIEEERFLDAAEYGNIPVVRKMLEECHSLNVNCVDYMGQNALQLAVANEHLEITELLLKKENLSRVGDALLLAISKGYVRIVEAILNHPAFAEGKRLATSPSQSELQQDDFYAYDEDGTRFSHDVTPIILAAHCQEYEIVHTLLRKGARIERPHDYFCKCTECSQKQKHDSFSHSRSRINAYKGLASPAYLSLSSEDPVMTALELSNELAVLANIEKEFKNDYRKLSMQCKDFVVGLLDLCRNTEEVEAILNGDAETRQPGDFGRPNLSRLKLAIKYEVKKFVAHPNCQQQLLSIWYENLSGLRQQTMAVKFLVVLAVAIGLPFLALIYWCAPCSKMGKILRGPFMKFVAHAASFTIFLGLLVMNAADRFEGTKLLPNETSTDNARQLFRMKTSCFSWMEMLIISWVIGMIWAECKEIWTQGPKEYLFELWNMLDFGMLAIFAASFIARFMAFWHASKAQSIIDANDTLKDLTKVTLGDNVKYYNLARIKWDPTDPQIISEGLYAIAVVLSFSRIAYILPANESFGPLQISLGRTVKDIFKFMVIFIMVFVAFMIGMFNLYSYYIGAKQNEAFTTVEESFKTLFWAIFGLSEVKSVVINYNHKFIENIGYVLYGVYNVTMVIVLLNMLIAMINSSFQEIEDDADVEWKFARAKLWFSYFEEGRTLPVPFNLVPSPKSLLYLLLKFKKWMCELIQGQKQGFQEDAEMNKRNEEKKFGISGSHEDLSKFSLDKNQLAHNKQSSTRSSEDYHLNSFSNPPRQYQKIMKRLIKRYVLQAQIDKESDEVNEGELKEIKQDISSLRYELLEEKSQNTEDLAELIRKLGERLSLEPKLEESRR
Short transient receptor potential channel 4 (Mus musculus), sequence (Q9QUQ5 whole entry, looked up): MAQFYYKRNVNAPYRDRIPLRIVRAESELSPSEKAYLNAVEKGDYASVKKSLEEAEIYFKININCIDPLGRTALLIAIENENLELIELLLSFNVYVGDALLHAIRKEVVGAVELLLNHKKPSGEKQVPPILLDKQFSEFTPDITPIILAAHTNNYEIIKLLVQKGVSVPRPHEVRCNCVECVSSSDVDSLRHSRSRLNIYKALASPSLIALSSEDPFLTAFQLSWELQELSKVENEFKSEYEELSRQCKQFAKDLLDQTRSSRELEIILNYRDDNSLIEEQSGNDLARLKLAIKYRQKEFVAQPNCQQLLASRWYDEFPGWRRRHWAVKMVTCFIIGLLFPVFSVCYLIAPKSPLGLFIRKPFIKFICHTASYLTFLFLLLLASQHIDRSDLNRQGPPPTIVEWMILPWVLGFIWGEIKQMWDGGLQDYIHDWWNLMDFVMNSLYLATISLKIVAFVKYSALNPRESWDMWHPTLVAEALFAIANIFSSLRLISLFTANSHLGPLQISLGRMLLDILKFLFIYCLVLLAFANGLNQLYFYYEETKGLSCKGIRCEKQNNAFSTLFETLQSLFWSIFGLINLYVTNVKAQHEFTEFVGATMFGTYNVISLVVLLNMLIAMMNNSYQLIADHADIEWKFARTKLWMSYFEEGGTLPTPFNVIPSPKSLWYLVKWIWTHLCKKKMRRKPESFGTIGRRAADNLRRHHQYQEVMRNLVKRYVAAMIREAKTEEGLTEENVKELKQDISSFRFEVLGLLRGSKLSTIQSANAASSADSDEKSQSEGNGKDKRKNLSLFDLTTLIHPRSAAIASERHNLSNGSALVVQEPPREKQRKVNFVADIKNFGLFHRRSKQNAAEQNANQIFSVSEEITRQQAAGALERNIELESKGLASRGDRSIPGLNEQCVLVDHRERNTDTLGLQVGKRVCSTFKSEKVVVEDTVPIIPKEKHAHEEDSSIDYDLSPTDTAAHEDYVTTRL

Turning to `O=S(=O)(NCCc1csc(-c2ccccc2)n1)c1cccnc1`, the activation is 93% (active) in [1], 59% (active) in [10] and 26.7% (active) in assay [12]. The outcome in [2], in assay [3], in assay [4], in assay [5], in assay [6] and in assay [7] was inactive. Moreover, the outcome in [8], in assay [9], in [11], in assay [13], in assay [14] and in assay [15] was inactive. The outcome in assay [16] was inactive.
As for `CN(C)c1ccc(-c2sc(Nc3ccccc3)n[n+]2-c2ccc(F)cc2)cc1`, the activation was 406% (active) in assay [1], 45% (active) in assay [10], 10.7% (active) in assay [12] and 274% (active) in assay [15]. Besides, the outcome in [2], in assay [3], in [4], in assay [5], in assay [6] and in assay [7] was inactive. Further, the result in assay [8], in assay [9], in [11], in [13], in assay [14] and in assay [16] was inactive.
For the compound `Cc1csc2c(N3CCN(C(=O)Nc4ccc(OC(F)(F)F)cc4)CC3)ncnc12`, the activation in [1] is 75% (active); in [12], 43.3% (active). In addition, the result in assay [2], in assay [3], in [4], in [5], in [6] and in assay [7] was inactive. In addition, the outcome in assay [8], in assay [9], in [10], in assay [11], in assay [13] and in assay [14] was inactive. In addition, the result in assay [15] and in assay [16] was inactive.
In the case of `CCOC(=O)C1(Cc2cccc(F)c2)CCN(Cc2cnn(CC)c2C)CC1`, the activation in assay [1] is 100% (active); in assay [2], 94% (active); in assay [10] it was 64% (active). Besides, the result in [3], in assay [4], in [5], in [6], in [7] and in [8] was inactive. The call in assay [9], in assay [11], in assay [12], in assay [13], in assay [14] and in [15] was inactive. Moreover, the outcome in assay [16] was inactive.
As for `O=C(NC1CCN(Cc2ccccc2)CC1)C12CC3CC(CC(C3)C1)C2`, the activation in assay [1] is 166% (active); in assay [10], 54% (active); in [12] it was 61.6% (active). In addition, the result in assay [2], in assay [3], in assay [4], in assay [5], in assay [6] and in assay [7] was inactive. The result in assay [8], in [9], in [11], in [13], in assay [14] and in assay [15] was inactive. Moreover, in assay [16], the outcome was inactive.
For `CCn1c(N2CCN(C(=S)NCCc3ccccc3)CC2)nc2ccccc21`, the result in assay [1], in assay [2], in [3], in assay [4], in [5] and in [6] was inactive. The result in assay [7], in assay [8], in [9], in [10], in assay [11] and in assay [13] was inactive. Moreover, the result in assay [14], in assay [15] and in assay [16] was inactive. Moreover, the activation in assay [12] was 21% (active).
Regarding `COc1ccc(C(CNC(=O)c2ccc3c(c2)OCCO3)N(C)C)cc1` (stereo not drawn), the activation in assay [1] is 153% (active); in assay [2] it was 123% (active); in assay [10], 49% (active). For the same compound, the outcome in [3], in [4], in [5], in [6], in [7] and in assay [8] was inactive. Further, the compound was classed as inactive in assay [9], in assay [11], in assay [12], in [13], in assay [14] and in assay [15]. Also, the outcome in assay [16] was inactive.
For the compound `Cn1c(=O)c2c(nc(CN3CCc4ccccc4C3)n2Cc2ccccc2F)n(C)c1=O`, the activation in assay [1] was 221% (active). Moreover, the outcome in assay [2], in assay [3], in assay [4], in assay [5], in assay [6] and in assay [7] was inactive. In addition, the outcome in assay [8], in assay [9], in [10], in [11], in assay [12] and in assay [13] was inactive. Further, the result in assay [14], in [15] and in [16] was inactive.
